According to article PMC7819943, “Rice protein-binding microarrays: a tool to detect cis-acting elements near promoter regions in rice”:
Whole data set: some 39,000 sequences, median “fluorescence intensity (a.u.)” near 4,300, cut for the highest 2% near 39,000. For the sample, the highest values were picked, then their nearest neighbours and some sequences at random.

The sequences below were run against T1, OsSMF1 (Oryza sativa, UniProt Q6ZLB0 1-436) (assay: protein-binding microarray (RPBM); PBS, 2% BSA, 51.3 ng/ul salmon testes DNA, 50 uM zinc acetate, 200 nM TF, 25 C, 1 h; high values mean tight binding). Settings: protein: recombinant; tags: N-terminal polyhistidine and DsRed monomer fusion (pET32a); chain copies: 2; label: CyDye5-dUTP incorporated in the synthesized complementary strand; 3' TTTTT single-stranded linker to array surface; dsDNA, one strand shown.
T1 sequence: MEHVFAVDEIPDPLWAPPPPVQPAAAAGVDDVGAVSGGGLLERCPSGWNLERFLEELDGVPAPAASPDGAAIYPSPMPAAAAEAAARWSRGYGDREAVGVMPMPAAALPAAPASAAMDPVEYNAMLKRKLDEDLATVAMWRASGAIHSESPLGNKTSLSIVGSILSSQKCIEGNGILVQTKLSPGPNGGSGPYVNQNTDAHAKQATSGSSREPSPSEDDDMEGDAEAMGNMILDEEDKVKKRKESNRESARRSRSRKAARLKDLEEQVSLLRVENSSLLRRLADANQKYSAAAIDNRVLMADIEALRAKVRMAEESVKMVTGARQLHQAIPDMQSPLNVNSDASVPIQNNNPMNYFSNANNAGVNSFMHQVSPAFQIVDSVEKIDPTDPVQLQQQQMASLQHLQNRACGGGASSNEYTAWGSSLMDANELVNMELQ
In short: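 Binding signal is reported as fluorescence intensity per feature (arbitrary units) from an Axon 4000B scanner. Incubation used 200 nM of each Ni–NTA-purified, N-terminally polyhistidine- and DsRed-fused transcription factor from E. coli BL21-CodonPlus on a double-stranded custom Agilent array for 1 h at 25 °C, with 50 µM zinc acetate in the buffer, followed by washing.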

Question: How did the binding signal turn out when “GAAAGTTGCTGCGAACATACGTGATGACGCGACTAAAGCTCGGAGTCACCTAGTGCAG” was run?
Answer: The binding signal was 5210 fluorescence intensity (a.u.).

Question: Which binding signal does the source give for “TTAAATTTGAAACAGTTTGACTTTGACCAGTCAAAGTCTTCGGAGTCACCTAGTGCAG” here?
Answer: The binding signal was 8060 fluorescence intensity (a.u.).

Question: How did the binding signal turn out when “AAAATGGAGAGAAGAGGAAGGGACAGATGACGTGGCATCCCGGAGTCACCTAGTGCAG” was run?
Answer: The binding signal was 48900 fluorescence intensity (a.u.).

Question: For “TTATGAGTTTAGAGGGATGATTAGGATACATGGGAATTTTCGGAGTCACCTAGTGCAG”, which binding signal is on record?
Answer: Its binding signal is 22200 fluorescence intensity (a.u.).

Question: “TATGTATGATCTCTTCCTGTAACATTTTCATCATCTAACCCGGAGTCACCTAGTGCAG” was tested. Which binding signal did it give?
Answer: The binding signal was 3480 fluorescence intensity (a.u.).

Question: With “ATTGGTATGGTATATTCATACCATAACATAAGAACAATAACGGAGTCACCTAGTGCAG” as the sequence, how does the binding signal read?
Answer: The binding signal was 21200 fluorescence intensity (a.u.).

Question: For “GCTTCCCGCACGACACCTGTCCACACAAATCTTAGAGCAACGGAGTCACCTAGTGCAG”, which binding signal is on record?
Answer: Its binding signal is 41400 fluorescence intensity (a.u.).

Question: With “CATCCACGTGGTGCCGCACCTAACCAGCGTAGCAGTTGCTCGGAGTCACCTAGTGCAG” as the sequence, how does the binding signal read?
Answer: The binding signal was 5710 fluorescence intensity (a.u.).

Question: With “TCCTCTTCTCCTCCGCCGCATCAGCAATCTCTCTTTCTACCGGAGTCACCTAGTGCAG” as the sequence, how does the binding signal read?
Answer: Its binding signal is 4100 fluorescence intensity (a.u.).

Question: “GGTCCCTCAGCGGTTTTGGCTGACGTGGCGCATACGTGGCCGGAGTCACCTAGTGCAG” was tested. Which binding signal did it give?
Answer: Its binding signal is 51700 fluorescence intensity (a.u.).

Question: For “TTATTATGAAAATATATTTAATTATTGATTTGATGAAACTCGGAGTCACCTAGTGCAG”, which binding signal is on record?
Answer: Its binding signal is 21300 fluorescence intensity (a.u.).

Question: Which binding signal does the source give for “ACTTCACCAGTTCACCACCGTGGCACTCCCTGGGACTGAACGGAGTCACCTAGTGCAG” here?
Answer: The binding signal was 3640 fluorescence intensity (a.u.).

Question: How did the binding signal turn out when “AAGCTAGTCACACATCACCATCACACACACCAAGCCACACCGGAGTCACCTAGTGCAG” was run?
Answer: Its binding signal is 4460 fluorescence intensity (a.u.).

Question: “GCGCGCGCGCGCGGGCATAGGCGACGCCGCGACGGTGCGGCGGAGTCACCTAGTGCAG” was tested. Which binding signal did it give?
Answer: Its binding signal is 3890 fluorescence intensity (a.u.).

Question: Which binding signal does the source give for “TTTATGATAACTTTGAGTCATATCATTTTGGTAAGTCCTACGGAGTCACCTAGTGCAG” here?
Answer: The binding signal was 3140 fluorescence intensity (a.u.).

Question: How did the binding signal turn out when “TTTGCGATGCTGACTGGTCTGAGAGCCTTGATCCGATGGTCGGAGTCACCTAGTGCAG” was run?
Answer: The binding signal was 44800 fluorescence intensity (a.u.).

Question: How did the binding signal turn out when “GTTAGTGCCACGTGGCGCCTTCCCATTCGACCGCCGCCCGCGGAGTCACCTAGTGCAG” was run?
Answer: Its binding signal is 42100 fluorescence intensity (a.u.).

Question: Which binding signal does the source give for “GCCATTGATGACAAAGACAACCTGGAAGATTACTGTTGCACGGAGTCACCTAGTGCAG” here?
Answer: The binding signal was 64300 fluorescence intensity (a.u.).

Question: “CGCTTCTCTCCCTGAGCTCGGCCTCGTGTCACTGACGTCGCGGAGTCACCTAGTGCAG” was tested. Which binding signal did it give?
Answer: Its binding signal is 4390 fluorescence intensity (a.u.).

Question: For “GTGGCGCGCGCGCGCACGCACGCTGGGCGACACGCCACGCCGGAGTCACCTAGTGCAG”, which binding signal is on record?
Answer: The binding signal was 4530 fluorescence intensity (a.u.).

Question: How did the binding signal turn out when “TAGAGCGCCACATGACATCTTAGAAGCGTTTGTAGGAGTACGGAGTCACCTAGTGCAG” was run?
Answer: Its binding signal is 30400 fluorescence intensity (a.u.).

Question: Which binding signal does the source give for “GCCTTCTTCCTCGCCTGCGGCCGTCTCCGCCACCTCGACCCGGAGTCACCTAGTGCAG” here?
Answer: The binding signal was 4040 fluorescence intensity (a.u.).

Question: “GTACAGCAGGAATCGCTGCTGGCGTCGCTTCGTCGGTTGTCGGAGTCACCTAGTGCAG” was tested. Which binding signal did it give?
Answer: The binding signal was 65100 fluorescence intensity (a.u.).

Question: Which binding signal does the source give for “ACGAAACCGCACAAAAGCCGGTGAATTTTCCCGTAATTTGCGGAGTCACCTAGTGCAG” here?
Answer: Its binding signal is 8780 fluorescence intensity (a.u.).

Question: How did the binding signal turn out when “GAAGCTGTCATCGCTGATGCGGCGAAGAGATCATCATCACCGGAGTCACCTAGTGCAG” was run?
Answer: Its binding signal is 4450 fluorescence intensity (a.u.).

Question: How did the binding signal turn out when “CGCGGATCGGCCGCGAGGCGCACGTGGACATCACCACCAACGGAGTCACCTAGTGCAG” was run?
Answer: Its binding signal is 4220 fluorescence intensity (a.u.).

Question: With “GAAAGGGATGGCTCACTTGAAACGTACTGCTCCCTGCCCCCGGAGTCACCTAGTGCAG” as the sequence, how does the binding signal read?
Answer: Its binding signal is 3160 fluorescence intensity (a.u.).

Question: “TGCCACCGTGGCGGCCGGGCCGATCCCCTAGCTGACGTGGCGGAGTCACCTAGTGCAG” was tested. Which binding signal did it give?
Answer: The binding signal was 41900 fluorescence intensity (a.u.).

Question: For “GAGAGAGTGTAGGTTGCCGATGACGTTCCAAATATTGATCCGGAGTCACCTAGTGCAG”, which binding signal is on record?
Answer: The binding signal was 4490 fluorescence intensity (a.u.).

Question: With “AATAGTAGGCTATAAGCCGGCTAAATGCTGAGGTGGAGGACGGAGTCACCTAGTGCAG” as the sequence, how does the binding signal read?
Answer: The binding signal was 5420 fluorescence intensity (a.u.).

Question: For “AGTAGAGAGATCTTGACAAAGTCATCGGTGATGAAGTCGACGGAGTCACCTAGTGCAG”, which binding signal is on record?
Answer: The binding signal was 3570 fluorescence intensity (a.u.).

Question: “CGTAGGCTCGTCGCGGCCACGTACGCCATCCCGAGCTCGGCGGAGTCACCTAGTGCAG” was tested. Which binding signal did it give?
Answer: Its binding signal is 6280 fluorescence intensity (a.u.).

Question: With “ATAGTATAAAAGTAATGTGATGTGGCTTTATGAGAGAAAACGGAGTCACCTAGTGCAG” as the sequence, how does the binding signal read?
Answer: The binding signal was 3780 fluorescence intensity (a.u.).

Question: With “ACCACCACCTCGGCATCTCCTCGTCCTCGAGCCCAATACTCGGAGTCACCTAGTGCAG” as the sequence, how does the binding signal read?
Answer: Its binding signal is 3660 fluorescence intensity (a.u.).

Question: With “ATGCTATATAAATGCCACGTTGTGCGAAGACCAAGTCAACCGGAGTCACCTAGTGCAG” as the sequence, how does the binding signal read?
Answer: Its binding signal is 3510 fluorescence intensity (a.u.).

Question: For “TCATTAACATCAATATGAATGTGAGAAATGCTAGAATGACCGGAGTCACCTAGTGCAG”, which binding signal is on record?
Answer: Its binding signal is 3240 fluorescence intensity (a.u.).

Question: “GAATGAAAACTCAGGGGTAAGTAGGAGATGACGCAAAGTTCGGAGTCACCTAGTGCAG” was tested. Which binding signal did it give?
Answer: The binding signal was 3580 fluorescence intensity (a.u.).

Question: “CATTTATAACTTTGCTGTGTTTCACTGATGCAGGTTTTATCGGAGTCACCTAGTGCAG” was tested. Which binding signal did it give?
Answer: The binding signal was 3490 fluorescence intensity (a.u.).

Question: With “GTTGGAACAATTAATGTGCTGCAGGCAATAACAATCCAGTCGGAGTCACCTAGTGCAG” as the sequence, how does the binding signal read?
Answer: The binding signal was 48700 fluorescence intensity (a.u.).

Question: “GGGGAGGAGGACGAGTAACAGACGTGGTGGCCGCCGAGGCCGGAGTCACCTAGTGCAG” was tested. Which binding signal did it give?
Answer: The binding signal was 3490 fluorescence intensity (a.u.).

Question: With “TTTTAGCCTCCTTTTGGTTAATCTTTGTTTGATCCAAGAACGGAGTCACCTAGTGCAG” as the sequence, how does the binding signal read?
Answer: The binding signal was 10200 fluorescence intensity (a.u.).

Question: With “ATGAATGACCCTGCGACAACAAACCACATCATATCATGCGCGGAGTCACCTAGTGCAG” as the sequence, how does the binding signal read?
Answer: The binding signal was 3740 fluorescence intensity (a.u.).
